# Source: PubChem (National Center for Advancing Translational Sciences (NCATS))
# MARV entry inh = inhibitors of Marburg virus binding or cell entry; Marburg virus pseudotyped entry inhibition, cell reporter; Potency, µM (highest dose often 37.8 µM), without a hit: at the highest dose activity change, negative = inhibition, hits mostly inhibitors; 300,000 compounds, 1.8% hits; calls by dose curve; tested in HEK293 cells; further: potency means the concentration at half of the fitted maximal effect; on the % scale 0 is the no-effect control and ±100 the full control effect
# Cycloheximide cs = counter-screen hit for Shiga toxin inhibitors, cycloheximide; cell reporter, cycloheximide protein synthesis inhibition counterscreen; AID 2314; max response, %; 300,000 compounds, 12% hits; in the data active means max response mostly above about 13%, no sharp cut-off; inactive means mostly below about 14%; further: read at 38.3 µM for the half of the compounds with a filed dose; 0% is about no effect
# LASV entry inh = inhibitors of Lassa virus binding or cell entry; 300,000 compounds, 1.2% hits; AID 540256; Lassa virus pseudotype entry inhibition, cell reporter; Potency, µM (highest dose often 37.9 µM), for inactives: top-dose activity change, negative = inhibition, hits mostly inhibitors; calls by dose curve; tested in HEK293 cells; further: potency means the concentration at half of the fitted maximal effect; on the % scale 0 is the no-effect control and ±100 the full control effect; nearly all actives have a fitted effect of over 50% in size
# HCV inh = HCV inhibition. 340,000 compounds, 3.4% hits. Huh7.5.1 HCVcc-Cre infection, luciferase reporter, 44 h. Potency, µM (titrated, usually from 41.8 µM), without a hit: at the top dose activity change, negative = inhibition, actives largely listed as inhibitors; active means well fitted inhibition curve with a large enough effect; inconclusive means small, poorly fitted or top-dose-only effect, or another doubt; inactive means no such curve, though single readings can be large or run the other way; further: potency means the concentration at half of the fitted maximal effect; on the % scale 0 is the no-effect control and ±100 the full control effect
#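 After 44 h co-culture of compound, cells and HCVcc-Cre (~0.5 moi), substrate is added for 15 min at room temperature and luciferase measured over 15 sec. Cells were seeded at 1,000/well and pre-cultured 4 h.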
# Shiga toxin inh = Shiga toxin inhibition; Vero cells, Shiga toxin protein synthesis inhibition reporter; inhibition, % at 38.7 µM; 290,000 compounds, 9.2% hits; AID 2315; in the data active means inhibition mostly above about 28%, no sharp cut-off; inactive means mostly below about 43%; further: 0% is about no effect
# FMDV inh = blocks foot and mouth disease virus. FMDV antiviral cell-based qHTS. Potency, µM (top dose mostly 57.9 µM), for the others: at the highest dose activity change, negative = inhibition, hits mostly inhibitors. 410,000 compounds, 1.2% hits; calls by dose curve; tested in HEK293T cells; further: read-out not given here; potency means the concentration at half of the fitted maximal effect; on the % scale 0 is the no-effect control and ±100 the full control effect; nearly all actives have a fitted effect of over 45% in size
# An asterisk follows results filed as active; ? = inconclusive; nt = no result shown; + = active, no number; [ ] = dose if it differs, or a comment. Only some compounds are listed: those with a hit (about 13% of all), similar ones and a draw of the others.
SMILES,MARV entry inh,Cycloheximide cs,LASV entry inh,HCV inh,Shiga toxin inh,FMDV inh
COc1ccc(OCc2cc(C(=O)NCC(C)Oc3cccnc3)no2)c(Cl)c1 (centres undefined),?,32*,?,-15%,43*,22%
CCc1ccc(NC(=O)c2ccc(F)c(S(=O)(=O)N3CCN(c4ccc(OC)cc4)CC3)c2)cc1,nt,nt,?,nt,nt,-16%
O=C(NNC1=NS(=O)(=O)c2ccccc21)c1ccc([N+](=O)[O-])cc1,?,-2,7.9µM*,13%,-24,-22%
CC(C)NC(=S)N/N=C/c1ccc2c(c1)OCCO2,?,49*,2%,25%,53*,28%
Cc1ccc(C(=O)N2CCN(c3ccccc3F)CC2)cc1NC(=O)c1nsc2ccccc12,nt,nt,?,nt,nt,-16%
O=C(OCC1CCCO1)c1ccc2c(c1)N(Cc1ccccc1)C(=O)c1ccccc1S2(=O)=O (centres undefined),nt,nt,6%[46.1 µM],nt,nt,-1%
O=C(COc1ccc(Cl)cc1Cl)N/N=C/CCc1ccccc1,19%,-2,0%,17%,-14,5%
COc1ccccc1CCNC(=O)Cc1c(C)c2c(cc(C)c3c(C)c(C)oc32)oc1=O,?,nt,12%[46.1 µM],nt,nt,-11%
CC(=O)c1ccc(NC(=O)c2nc(-c3ccccc3)n(-c3ccccc3)n2)cc1,-2%[46.1 µM],nt,0%[46.1 µM],nt,nt,-10%
COc1cc2c(C#N)c(N3CCN(c4ccccc4OC)CC3)nc(N)c2c(N)n1,?,25,11µM*,?,17,40µM*
CS(=O)(=O)c1ccc2nc(NC(=O)C3CC(=O)N(c4ccccc4)C3)sc2c1 (centres undefined),-9%[46.1 µM],-2,5%,-19%,-10,-30%
CCn1cc(C(=O)NCCN(C)CCc2ccccc2)c(=O)c2cc(S(=O)(=O)N(C)C)ccc21,?,4,-6%,?,9,9%
O=C(NCCN1CCOCC1)c1cc(-c2ccccc2)on1,12%,22*,8%,-14%,74*,nt
COc1ccc(CCN(C)CC(=O)Nc2c(C)cc(C)cc2C)cc1OC,nt,-2,nt,-2%,-15,-15%
COc1ccccc1C(=O)Nc1ccc2c(c1)nc(CCNC(=O)c1ccccc1)n2C,?,22,?,-32%,21,7%
C=CCNC(=S)Nc1ccc(N(C)C)cc1,?,29*,25%[46.1 µM],19%,24,38%
CCc1nnc(NC(=O)CSc2nnc(CNC(=O)c3ccccc3F)n2C)s1,3%[46.1 µM],-4,-1%[46.1 µM],12%,-4,-9%
Cc1nc2ccc(S(=O)(=O)NCC(=O)N3CCOCC3)cc2s1,18%,1,9%,14%,-7,27%
COc1ccccc1CCNC(=O)C1CCC(=O)N(Cc2cccc(F)c2)C1 (centres undefined),nt,20*,nt,13%,37*,24%
O=C(C1CC(c2cccc(Br)c2)=NO1)N1CCc2ccccc2C1 (centres undefined),0%,18*,-2%,-20%,21,25%
CCN1CCN(c2ccccc2NC(=O)C(C)Oc2ccc(C(C)=O)cc2)CC1 (centres undefined),nt,nt,nt,?,nt,-19%
O=C(Nc1ccc(-c2cn3ccccc3n2)cc1)c1ccco1,?,58*,?,-11%,68*,?
COc1cc(/C=N/NC(=O)c2ccccc2)ccc1O,nt,26*,nt,3%,60*,31%
Cc1ccc(CNC(=O)COc2cc(O)c3c(c2)OC(C)(C)CC3=O)cc1,nt,9,nt,?,15,-7%
CCc1nnc(NC(=O)CSc2nnc(C(C)NC(=O)c3ccccc3)n2C)s1 (centres undefined),-25%[46.1 µM],-7,-3%[46.1 µM],-2%,4,2%
COc1ccc2c(c1)OC[C@H]1[C@H]2N2C(=O)c3cc(F)ccc3NC(=O)[C@@]2(C)[C@H]1c1ccccc1,nt,nt,nt,11µM*,nt,0%
CCn1c(SCC(=O)Nc2ccccc2)nnc1-c1ccc(S(=O)(=O)N2CCOCC2)cc1,-7%,-1,13%,-3%,15,?
C=CCN(c1ccc(C(=O)Nc2ccc(C)c(C)c2)cc1)S(C)(=O)=O,?,19*,4%,?,36,?
CC(Oc1ccc(Cl)cc1)C(=O)NCCN1C(=O)S/C(=C\c2cccnc2)C1=O (centres undefined),?,-2,?,?,-5,40µM*
COc1ccc(/C=N/NC(=O)c2cccc(Br)c2)cc1CN1CCOCC1,-4%,19*,10%,12%,18,26%
